High-throughput results deposited in PubChem BioAssay by several laboratories.
PLK1 kinase inh – inhibitors of human PLK1 kinase; P53350; recombinant PLK1 kinase, TR-FRET peptide phosphorylation; inhibition, % at 10 µM; 97,000 tested, 0.53% active; AID 619;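 active = inhibition of 50% or more in the single-concentration screen; inactive = inhibition below 50%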
CYP2C9 inhib – blocks human cytochrome P450 2C9. P11712. CYP2C9 Supersomes, luciferin-H conversion, luminescence. inhibition, % at 5 µM. 96,000 tested, 20% active;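 active = blocking of liver enzyme CYP2C9 beyond about 50% at 5 µM, limit read from the data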
Target sequence (P11712 whole entry, looked up): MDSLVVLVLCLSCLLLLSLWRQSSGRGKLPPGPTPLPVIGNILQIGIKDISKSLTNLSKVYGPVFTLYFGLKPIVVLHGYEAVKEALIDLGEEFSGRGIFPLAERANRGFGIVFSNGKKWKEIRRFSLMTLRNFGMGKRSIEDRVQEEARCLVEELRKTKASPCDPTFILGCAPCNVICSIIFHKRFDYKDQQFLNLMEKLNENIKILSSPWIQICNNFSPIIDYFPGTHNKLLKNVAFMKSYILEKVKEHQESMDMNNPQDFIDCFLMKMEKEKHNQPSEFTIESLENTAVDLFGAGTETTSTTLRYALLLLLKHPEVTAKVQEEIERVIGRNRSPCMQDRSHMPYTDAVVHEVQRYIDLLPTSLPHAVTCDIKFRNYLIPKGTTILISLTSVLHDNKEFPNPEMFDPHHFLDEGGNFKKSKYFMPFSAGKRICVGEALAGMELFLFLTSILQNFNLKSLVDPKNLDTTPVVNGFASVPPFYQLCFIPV
CYP2C9 activ – increases human cytochrome P450 2C9 activity; recombinant CYP2C9, luciferin-H conversion, luminescence; hits give high values; factor 1 = untreated enzyme, 0 = blocked; activation factor at 5 µM; 96,000 tested, 1.4% active; AID 1024;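 active = activation factor of 2 or more for CYP2C9 at a 5 µM dose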
Plk1 PBD FP – inhibitors of human Plk1 polo box domain binding | Plk1 PBD phosphopeptide binding, fluorescence polarization | AID 693 | P53350 | 97,000 tested, 0.13% active | inhibition, %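 (tested at about 20 µM)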; in the data active = inhibition above about 34%, passing the limit was not always enough
CYP2C19 inhib – inhibitors of human CYP2C19 | P33261 | CYP2C19 Supersomes, luciferin-H EGE luminescence, 30 min | inhibition, % at 5 µM | 96,000 tested, 21% active | AID 778;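 active = CYP2C19 inhibition above a set limit at 5 µM in the primary screen, cut at about 50% in these data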
CYP2C19 act – activators of human cytochrome P450 2C19. recombinant CYP2C19, luciferin-H EGE luminescence; hits give high values; 0 = fully inhibited enzyme, 1 = untreated enzyme. P33261. 96,000 tested, under 10 active. activation factor at 5 µM;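 active = activation factor of at least 2 at 5 µM in the primary screen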
A number is an active result; 0 = inactive; - = no result given. This is a sample that favours compounds with a hit; in the whole collection about 28% have one here.

SMILES	PLK1 kinase inh	CYP2C9 inhib	CYP2C9 activ	Plk1 PBD FP	CYP2C19 inhib	CYP2C19 act
CCC1(COC(=O)Nc2cccc(Cl)c2)COC1	0	0	0	0	0	0
COc1ccc(-c2nnn(CC(=O)c3ccccc3)n2)cc1OC	0	0	0	0	59	0
O=C(NCCc1ccccc1)c1cccnc1N1CCCCCC1	0	61	0	0	72	0
NC(=O)CSc1nc(N)c2c3c(sc2n1)CCCCC3	-	0	0	-	67	0
Cn1c(CN2CCOCC2)nnc1SCC(=O)NCCc1ccccc1	0	0	0	0	0	0
COC(=O)c1c(NC(=O)CSc2nnnn2-c2ccc3c(c2)OCO3)sc(C)c1C	0	0	0	0	0	0
COc1ccc(Nc2nnc(C)c(=O)[nH]2)cc1	0	0	0	0	0	0
Cc1nc(C)c(C(=O)C2=C(O)C(=O)N(CCCN(C)C)C2c2ccco2)s1 (centres undefined)	-	0	0	-	0	0
O=C(NC1CCCCC1)C1CCCN(c2nnnn2-c2ccccc2)C1 (centres undefined)	0	0	0	0	55	0
COc1cc(NS(=O)(=O)c2ccc(F)cc2)c(OC)cc1NC(C)=O	0	66.9	0	0	99.0	0
CCC(NC(=O)NCc1cccnc1)(C(F)(F)F)C(F)(F)F	0	73	0	0	87	0
COC(C(=O)Nc1ccc(F)c(F)c1)c1ccccc1 (centres undefined)	0	-	-	0	-	-
CCCOc1ccc2oc(=O)c3c(c2c1)CCCN3C(=O)CN1CCc2ccccc2C1	0	64	0	0	89	0
Cc1c(OCc2nn[nH]n2)ccc2c3c(c(=O)oc12)CCCC3	0	94	0	0	67	0
CC(C)(CN=C1NS(=O)(=O)c2ccccc21)CNC(=O)CN1C(=O)c2ccccc2C1=O	0	0	0	0	0	0
Cc1ccc(CS/C(Nc2ccccc2C)=C(\C#N)C(=O)NCc2ccco2)c(C)c1	0	0	0	0	51	0
CC1CCN(C(=O)CCc2ccc(S(=O)(=O)NC(C)(C)C)cc2)CC1	0	63	0	0	74	0
CCOc1cc(C(=O)NC(C)c2ccncc2)cc(OCC)c1OCC (centres undefined)	0	80	0	0	80	0
C=CCn1c(SCc2ccc3nonc3c2)nnc1-c1cccs1	0	76	0	0	99	0
Oc1c(C(c2cccs2)N2CCN(c3ccccc3)CC2)sc2ncnn12 (centres undefined)	0	-	-	0	-	-
O=C(C1CCC(CNS(=O)(=O)c2cccc3cccnc23)CC1)N1CCc2ccccc21 (centres undefined)	0	0	0	0	80	0
CC(C)COC(=O)Nc1ccc(C(=O)O)cc1	0	0	0	0	0	0
O=C(/C=C/c1ccccc1)Nn1cnnc1	0	54	0	0	53	0
Cc1cccc(C)c1NC(=O)CN1C(=O)S/C(=C\c2cccn2C)C1=O	0	0	0	0	0	0
Cc1ccc(NC(=O)NCCN2C(=O)C3C4C=CC(C4)C3C2=O)cc1 (centres undefined)	62	0	0	0	91	0
SMILES	PLK1 kinase inh	CYP2C9 inhib	CYP2C9 activ	Plk1 PBD FP	CYP2C19 inhib	CYP2C19 act
Cc1ccc(-c2nnc(SCC(=O)Nc3nccs3)n2N)cc1	63	-	-	0	-	-
Cc1cc(C(C)(C)C)cc(C)c1COC(=O)C1CCC(=O)N1 (centres undefined)	0	0	0	0	62.6	0
Cc1ccccc1OCCCC(=O)Nc1ccc2c(c1)OCO2	0	0	0	0	62.9	0
Cc1ccc(NC(=O)CN(C)C(=O)CSc2nc3ccccc3c(=O)n2Cc2ccco2)cc1	0	79	0	0	0	0
CCOC(=O)Cn1c(=O)oc2cc(S(=O)(=O)N(CCN(C)C)Cc3ccccc3)ccc21	0	0	0	0	0	0
CCCSC1=C(C#N)C(c2ccc(O)c(OC)c2)CC(=O)N1 (centres undefined)	0	0	0	0	0	0
O=C(N/N=C/c1ccc(O)cc1)c1csc2ccccc12	0	0	3	0	0	0
Cc1ccc(C(=O)Nc2c(C(=O)N3CCOCC3)cnn2-c2ccccc2)cc1	0	0	0	0	0	0
Cc1ccc(OCCn2cc(C(=S)N3CCCC3)c3ccccc32)cc1C	0	63.2	0	0	67.1	0
Cc1ccc(C2=N/C(=C/c3cccs3)C(=O)N2Nc2ccccc2)cc1	0	0	0	0	0	0
COc1ccc(NC(=S)N/N=C2/CCCc3c(C)cc(C)cc32)cc1	0	0	0	0	0	0
Cc1nnc2c3ccccc3c(-c3cccc4ccccc34)nn12	0	0	0	0	61	0
COCCCn1c(SCC(=O)NCc2ccccc2)nc2ccccc2c1=O	0	-	-	0	-	-
O=c1cc(-c2ccccc2)c2ccc(O)c(CN3CCCCC3)c2o1	0	0	0	0	0	0
CC1CCN(CC(=O)N2CCCc3c2c(=O)oc2ccc(OCc4ccccc4)cc32)CC1	0	90	0	0	53	0
C=CCOC(=O)C1=C(C)NC(=O)NC1c1ccc(OC(=O)c2ccco2)c(OC)c1 (centres undefined)	0	0	0	0	0	0
O=C(C/C=N\OCc1c(Cl)cccc1Cl)Oc1ccc(Cl)cc1Cl	0	0	0	0	0	0
Oc1ccccc1N1CCN(c2ncccn2)CC1	0	86	0	0	84	0
O=c1cc(CSc2nnnn2-c2ccccc2)[nH]c2[nH]n(-c3ccccc3)c(=O)c12	0	56	0	0	0	0
CCN(CC)c1ccc(C2NCC(c3ccc([N+](=O)[O-])cc3)O2)cc1 (centres undefined)	0	-	-	0	-	-
COC(=O)Cc1[nH]nc2c1C(C1C=CCCC1)C(C#N)=C(N)O2 (centres undefined)	0	60	0	0	70	0
Cc1ccc(C(=O)NCCCn2ccnc2)cc1[N+](=O)[O-]	0	82	0	0	74	0
CSCCC(NS(=O)(=O)c1ccc2c(c1)oc(=O)n2C)C(=O)NC1CCC(C)CC1 (centres undefined)	-	0	0	-	0	0
CNC(=O)C1C2C=CC3(O2)C1C(=O)N(CCOC)C3C(=O)NCc1ccc(OC)cc1 (centres undefined)	-	0	0	-	0	0
Cc1ccc(S(=O)(=O)N2CCCN(S(=O)(=O)c3ccc4ccccc4c3)CC2)cc1	0	-	-	0	-	-
SMILES	PLK1 kinase inh	CYP2C9 inhib	CYP2C9 activ	Plk1 PBD FP	CYP2C19 inhib	CYP2C19 act
O=C(Nc1ccc2ccccc2c1)c1onc2c1CCCC2	0	0	0	0	0	0
CCSc1nnc(-c2cccnc2)n1Cc1ccco1	0	0	0	0	0	0
CCn1c(SCC(=O)c2ccc(O)c(O)c2)nnc1-c1ccccc1OC	0	0	0	0	67	0
O=C(Cc1cn2ccsc2n1)Nc1ccccc1Oc1ccccc1	0	70	0	0	80	0
Cc1ccc(C)c(N2CCN(C(=O)Cn3cccc3)CC2)c1	0	0	0	0	0	0
Cc1[nH]nc2c1C(c1ccoc1)C(C#N)=C(N)O2 (centres undefined)	55	-	-	0	-	-
Cc1ccccc1OCCNc1cc(N2CCCCC2)ccc1[N+](=O)[O-]	0	94.6	0	0	89.3	0
CCOc1cccc(-c2nnc3sc(COc4ccc(Cl)cc4)nn23)c1	0	0	0	0	0	0
Cc1ccccc1OCc1nc(-c2ccc(-n3cccc3)cc2)no1	0	0	0	0	0	0
COc1ccc(C2C(C(N)=O)=C(C)Nc3nc(-c4cccc(Cl)c4)nn32)cc1OC (centres undefined)	0	0	0	0	56.0	0
